This is a sample that favours compounds with a hit; in the whole collection about 1.8% have one here.
TLR9-MyD88 inh – inhibitors of TLR9-MyD88 association in cells, primary screen, cell-based, CHO, BLA complementation, fluorescence | 340,000 tested, 0.21% active | CCF4 FRET ratio | inhibition, % at 4.98 µM | AID 504734, 2011;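 active = inhibition above the mean over all tested compounds plus 3 SD, cut at about 21% in these data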;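 also: 0% = DMSO only wells and 100% = clavulanate BLA inhibitor control wells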
TLR4-MyD88 BLA – inhibitors of TLR4-MyD88 association in cells, primary screen, cell-based, HeLa CL3-4, BLA complementation, FRET ratio; HeLa CL3-4 TLR4/MyD88 BLA complementation; inhibition, % at 8.4 µM; 200,000 tested, 0.18% active; in the data active = inhibition above about 25%;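 also: 0% = vehicle and 100% = reference inhibitor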
NOD2 RIPK2 PPI – NOD2-RIPK2 binding disruptors in cells, primary screen, fluorescence, CHO cells, BLA complementation | CCF4 ratio | inhibition, % at 4.98 µM | 360,000 tested, 0.38% active | AID 624267, 2012; in the data active = inhibition above about 21%;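 also: 0% = vehicle only and 100% = reference blocker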
Rtt109 HAT inh – inhibitors of C. albicans Rtt109/Vps75 HAT, primary screen, biochemical, ThioGlo CoA-SH fluorescence, plate reader | Histone acetyltransferase RTT109 (Candida albicans (strain SC5314 / ATCC MYA-2876)), … | purified Rtt109/Vps75, 4 h | inhibition, % at 34.9 µM | 330,000 tested, 0.16% active;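 active = inhibition of at least 50% in every replicate; inconclusive = best replicate reaches 50% inhibition but some replicates fall short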
HTR2A ag – mouse Htr2a agonists via beta-arrestin recruitment, primary screen, cell-based, luminescence; 5-hydroxytryptamine receptor 2A (Mus musculus), P35363; CHO-K1 mHTR2A beta-arrestin complementation; percent of 30 µM serotonin response; activation, % at 7.6 µM; 360,000 tested, 0.66% active; AID 624169, 2012;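 active = activation above a run cutoff, the mean activation of all tested compounds plus 3 SD, cut at about 14% in these data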;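 also: 0% = plate median of compound wells and 100% = 30 µM serotonin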
LANA-H2B inh – blockers of LANA interaction with H2A/H2B – biochemical, FP readout, HTS, primary screen; Protein LANA1 (Human herpesvirus 8 type P (isolate GK18)), Q9QR71; cell-free LANA-H2A/H2B peptide, fluorescence polarization; inhibition, % (test concentration not listed); 320,000 tested, 0.6% active; in the data active = inhibition mostly above about 10%, no sharp cut-off; inactive = mostly below about 6.7%
Starred values were filed as active, the others as inactive; ? = inconclusive; nt = no result shown; ! = not active in a repeat.

SMILES	TLR9-MyD88 inh	TLR4-MyD88 BLA	NOD2 RIPK2 PPI	Rtt109 HAT inh	HTR2A ag	LANA-H2B inh
CCc1ccc([C@@H]2C[C@H]3[C@@H](CN2S(=O)(=O)c2ccc(C)cc2)C(=O)C[C@@H](c2ccc(Cl)cc2)N3S(=O)(=O)c2ccc(C)cc2)cc1	nt	nt	-2	nt	-2	nt
CC1(Oc2cccc(F)c2)CCN(Cc2ccc3ccccc3c2)C1 (stereo unspecified)	nt	nt	-8	nt	1	nt
O=C(/C=C/c1cn(CC(O)CN2CCCCC2)c2ccccc12)c1ccccc1 (stereo unspecified)	6	nt	12	53*	-8	nt
CC1(C(=O)NS(=O)(=O)C2CC2)CCCN(C(=O)c2ccco2)C1 (stereo unspecified)	nt	nt	-22	nt	4	nt
CC(C)(C)c1ccc(C(=O)NCCC(=O)N2CCN(c3ncccn3)CC2)cc1	-54	-12	-3	0	17*	4
O=C(NCC1COc2ccccc2O1)c1ccc(Cl)c(S(=O)(=O)N2CCOCC2)c1 (stereo unspecified)	-7	nt	-3	6	-1	-3
O=C(N/N=C/c1ccc2c(c1)OCO2)C(=O)Nc1cccc(Cl)c1	-12	nt	-5	-1	0	-14
FC(F)C(F)(F)Oc1cccc(Nc2nccn3c(-c4cccc5ccccc45)cnc23)c1	nt	nt	-12	nt	0	nt
COCCNc1ncnc2c1cnn2-c1ccc(Cl)cc1	-6	21	-8	-6	0	20*
CCN(CC)CC(C)(C)C(=O)/C=C/c1ccc(/C=C/C(=O)C(C)(C)CN(CC)CC)cc1	21	nt	84*	6	0	nt
CN(C)C(CNC(=O)c1ccc(Cl)c(S(=O)(=O)N2CCCCCC2)c1)c1ccccc1 (stereo unspecified)	7	nt	12	3	-11	15*
CCC(C)Sc1cc(-c2nc3ccc(C)cn3c2NCc2ccccc2)ccc1OC (stereo unspecified)	-3	nt	27*!	-1	10	1
CC(C)c1ccc(NC(=O)C2CCCCN2S(=O)(=O)c2ccccc2)cc1 (stereo unspecified)	-1	nt	-10	4	2	nt
O=C(Nc1ccc2c(c1)OCCO2)C1CC(c2ccccc2Cl)=NO1 (stereo unspecified)	-4	nt	-4	-2	3	9.2*
Cc1ccc2nc(-c3ccc(NC(=S)NC(=O)C(C)C)cc3)sc2c1	-2	4	2	4	5	-5
NC(=O)C1CCN(C(=S)c2ccc(-c3ccc(Br)cc3)o2)CC1	nt	8	-1	2	-7	14*
O=C(Cn1cc(C(=O)C2CC2)c2ccccc21)Nc1ccc(F)cc1	-1	nt	-15	5	-4	-4
O=C1CSC(=S)N1/N=C/c1ccc(O)c(O)c1O	2	nt	3	196*	10	2
CN(CCNC(=O)c1ccc(CS(=O)(=O)c2ccc(Br)cc2)o1)CCc1ccccc1	-1	nt	-1	2	1	19*
O=C(Nc1cccnc1)c1cc(-c2ccccc2O)on1	6	nt	6	-1	-7	-5
O=C(/C=C/c1ccc(F)cc1)N1CC[C@@]2(O)CCCC[C@H]2C1	-6	nt	3	-2	-1	4.7*
O=C(CN1CCN(c2ccccn2)CC1)N1CC(O)CO1 (stereo unspecified)	-7	-6	3	-14	7	0
O=C(c1ccc(-n2cncn2)c([N+](=O)[O-])c1)N1CCN(S(=O)(=O)c2ccccc2F)CC1	1	nt	-12	1	-3	-10
NS(=O)(=O)OCc1ccc(C(F)(F)F)cc1	-5	nt	-10	5	-5	-31
O=S(=O)(c1cccc(-c2cn3ccccc3n2)c1)N1CCCCC1	1	nt	-5	15	-9	18*
SMILES	TLR9-MyD88 inh	TLR4-MyD88 BLA	NOD2 RIPK2 PPI	Rtt109 HAT inh	HTR2A ag	LANA-H2B inh
C[C@H]1C[C@@H]2[C@H]([C@@H](O)C[C@@]3(C)[C@H]2CC[C@]3(O)C(=O)CO)[C@@]2(C)C=CC(=O)C=C12	-5	1	-4	3	18*	0
CC[C@@H](C(=O)[C@@H](C)[C@@H](O)[C@H](C)CCc1ccc(C)c(O)c1C(=O)O)[C@H]1O[C@](CC)([C@H]2CC[C@](O)(CC)[C@H](C)O2)C[C@@H]1C	0	nt	-13	26	193*	2
Cc1noc(C)c1CSc1nc2ccccc2c(=O)n1-c1ccccc1	-5	-11	1	-5	-2	1
COc1ccc(OC)c2c1C(=O)c1ccccc1C2=O	nt	16	nt	nt	nt	15
CC(=O)N1CCN(C(=O)c2c(-c3ccccc3)noc2C)CC1	6	nt	-12	9	-1	22*
C/C(=N/NC(=O)c1ccncc1)c1cc2ccc(O)cc2oc1=O	-88	-38	-76	-6	-2	87*
CC(C)c1c(O)ccc2c1CC[C@H]1C(C)(C)CCC[C@]21C	1	nt	-5	12	45*	nt
O=C(O)c1cccc(Cn2c(Cl)c(/C=N/NC(=O)c3ccccc3O)sc2=O)c1	1	nt	-3	18	0	15*
COc1ccc(N/C=C/C(=O)c2ccc(Cl)cc2)cc1	1	-7	-6	-7	1	33*
O=S(=O)(Nc1ccc(O)c(Sc2nc3ccccc3s2)c1)c1cccc2ccccc12	-8	-10	4	58*	0	-4
COc1ccc(C2=Nc3ccc(C)cc3C(c3ccccc3)N2CC(=O)NN)cc1 (stereo unspecified)	-4	5	0	nt	-5	4
O=S(=O)(c1cnc[nH]1)N1CCN(c2ccc(F)cc2)CC1	3	nt	-11	-3	2	111*
COc1ccccc1CNC(=O)C1CCC(CNS(=O)(=O)c2ccc(C)cc2)CC1 (stereo unspecified)	-14	nt	6	9	2	2
CC(C)CN(C(=O)COC(=O)CCC(=O)c1ccc(F)cc1)c1c(N)n(Cc2ccccc2)c(=O)[nH]c1=O	15	nt	-6	8	8	0
COc1ccc(N(C(=O)c2snc(C(N)=O)c2N)C(C(=O)NC2CCCCC2)c2ccc(F)cc2)c(OC)c1 (stereo unspecified)	-1	nt	-10	0	2	18*
